Source: PubChem BioAssay
PKA-R1A act: activates the PKA-R1A holoenzyme complex | PKA-R1A dissociation, Cy5-IP20 fluorescence polarization; scaled: DMSO 0%, 113 µM cGMP 100% | activation, % at 11.4 µM | 340,000 compounds, 0.083% hits;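 active = percent activation above the mean of all tested compounds plus 3 SD, cut at about 19% in these data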;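 note: higher means more PKAc released from R1A so a rise in polarization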
Neddylation inh: blocks human cullin neddylation. 360,000 compounds, 0.58% hits. P61081+Q13564. TR-FRET cullin neddylation, biochemical. AID 651699. calls only at 25 µM; in the data active = inhibition above about 36%
Target sequence (P61081 whole entry, looked up): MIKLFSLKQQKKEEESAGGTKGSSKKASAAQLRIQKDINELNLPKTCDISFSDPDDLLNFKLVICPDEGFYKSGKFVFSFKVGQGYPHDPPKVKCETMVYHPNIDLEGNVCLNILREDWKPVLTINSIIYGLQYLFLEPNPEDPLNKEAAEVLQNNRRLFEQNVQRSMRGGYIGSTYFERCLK
Target sequence (Q13564 whole entry, looked up): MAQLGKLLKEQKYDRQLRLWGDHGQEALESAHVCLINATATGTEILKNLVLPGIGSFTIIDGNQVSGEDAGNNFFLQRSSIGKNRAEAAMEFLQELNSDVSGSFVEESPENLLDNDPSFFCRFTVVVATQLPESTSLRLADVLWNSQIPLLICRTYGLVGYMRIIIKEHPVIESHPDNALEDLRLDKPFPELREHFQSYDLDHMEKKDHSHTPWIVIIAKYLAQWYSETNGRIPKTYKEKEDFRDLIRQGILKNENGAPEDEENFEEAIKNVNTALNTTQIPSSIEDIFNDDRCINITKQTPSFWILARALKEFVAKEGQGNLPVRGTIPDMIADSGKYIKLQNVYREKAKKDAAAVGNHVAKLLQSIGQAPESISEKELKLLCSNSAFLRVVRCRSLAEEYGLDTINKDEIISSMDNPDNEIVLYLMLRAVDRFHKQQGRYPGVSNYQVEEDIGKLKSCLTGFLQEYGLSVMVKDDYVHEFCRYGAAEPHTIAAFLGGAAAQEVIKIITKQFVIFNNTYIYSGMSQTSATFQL
PolyA inh: yeast polyadenylation inhibition | S. cerevisiae SKY197-pL101 polyadenylation reporter, beta-gal luminescence; efflux-impaired pdr1/pdr3 knockout yeast; score 100 = 6 SD above DMSO | activity score, % at 12 µM | 300,000 compounds, 0.02% hits | AID 1875;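 active = lowest replicate activity score at least 50, where 100 means six control SD above control mean; inconclusive = lowest score under 50 but half or more replicates reach 50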;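 note: yeast exposed to compound for 9 h at 30 °C; higher score means more reporter readthrough which indicates perturbed polyadenylation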
PKA-R2B act: activators of human PKA-R2B complex. P22694+P31323. PKA-R2B holoenzyme dissociation, Cy5-IP20 fluorescence polarization; R2B truncated from residue 108, S112A mutant; 0% DMSO only, 100% 113 µM cGMP. activation, % at 11.4 µM. 340,000 compounds, 0.079% hits. AID 504700;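 active = activation above a cutoff set at the mean over all compounds plus 3 SD, cut at about 18% in these data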;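 note: higher means more holoenzyme dissociation and a rise in polarization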
R2B FP artifact: counter-screen for PKA-R2B activators: fluorescence polarization artifacts; shares compounds with PKA-R2B act; FP artifact counterscreen; activation, % at 11.4 µM; 270 compounds, 6% hits; AID 504796; in the data active = activation above about 20%;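 note: Cy5 labelled IP20 peptide probe with compound but no PKA protein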
PKA-R2B confirm: confirmation of human PKA-R2B complex activators. shares compounds with PKA-R2B act. fluorescence polarization, activation. activation, % at 11.4 µM. 270 compounds, 9% hits. AID 504797; in the data active = activation above about 19%
Hits are given with their value; i = inactive; ? = inconclusive; nt = no result given; + = active, no number; ! = a repeat was not active. An excerpt weighted towards active compounds, which were near 0.72% of everything screened.

SMILES	PKA-R1A act	Neddylation inh	PolyA inh	PKA-R2B act	R2B FP artifact	PKA-R2B confirm
Cc1ccc(N2CC(C(=O)Nc3nc4ccc(S(C)(=O)=O)cc4s3)CC2=O)cc1 (stereo not given)	i	i	i	i	nt	nt
c1ccc(-c2nc(N3CCCC3)nc3ccccc23)cc1	i	i	i	i	nt	nt
COCCNC(=O)CN(Cc1ccccc1)C(=O)CCC(=O)Nc1nccs1	i	i	i	19	i	i
CCN(CC)c1ccc(-n2c(C)c(C(C)=O)c(C(C)=O)c2C)cc1	i	i	?	19	i	i
NC(=O)CSc1nnc(COc2ccccc2)n1CCc1ccccc1	i	i	i	22	i	i
Cc1nn(C)c(C)c1NC(=O)c1ccccc1NC(=O)Nc1ccccc1	i	i	i	i	nt	nt
CCOC(=O)C1=C(C)NC(C)=C(C(=O)OCC)C1C(=O)OCC(N)=O	i	i	i	i	nt	nt
COc1ccc(-c2noc(CN(C(=O)c3ccc4c(c3)OCO4)C(C)C)n2)cc1OC	i	i	i	19	i	i
Cc1ccc2nc(SCC(=O)O)nc(C)c2c1	i	i	i	20	i	i
O=S(=O)(O)c1cccc2c(N=Nc3ccc(O)c4ncccc34)cccc12	i	i	i	21	i	i
CC(C(=O)O)c1ccc(-c2ccccc2)c(F)c1 (stereo not given)	i	i	i	21!	i	i
Cc1ccccc1-c1nc(Cc2ccc(Cl)cc2)no1	i	i	i	19	i	i
CC1(C)Cc2c(C#N)c(NCCN3CCOCC3)nc(-c3ccco3)c2CO1	i	i	i	i	nt	nt
Cc1ccccc1-n1c(SCC(=O)N/N=C/C=C/c2ccccc2[N+](=O)[O-])nc2ccccc2c1=O	i	i	i	21	i	i
Nc1ccc(C(=O)N/N=C/c2cn(Cc3ccc(F)cc3)c3ccccc23)cc1	i	i	i	i	nt	nt
Cc1ccc(C(=O)NCC(=O)N2CCN(c3ccccc3)CC2)cc1	i	i	i	21	i	i
CC1(C(=O)Nc2ccc3c(c2)OCO3)CCN1C(=O)CCC1CCCC1 (stereo not given)	nt	i	nt	nt	nt	nt
C=CCn1c(SCN2C(=O)c3ccccc3C2=O)nc2ccc(Cl)cc2c1=O	i	i	i	19	i	i
O=C(c1ccc(OCC2CCCO2)cc1)N1CCN(c2ccccc2)CC1 (stereo not given)	i	i	i	19	i	i
CCCCCCCCCCCCCCCC[N+](C)(C)CCN(Cc1ccc(OC)cc1)c1ncccn1	i	i	nt	30	i	36
O=C(CSc1nnc(Nc2ccccc2F)s1)NC1CC1	i	i	nt	i	nt	nt
O=C(c1cc2nc(-c3ccco3)cc(C(F)(F)F)n2n1)N1CCN(c2ccccc2)CC1	i	i	i	i	nt	nt
NC(=O)CC(NC(=O)c1ccc(Br)cc1)c1ccc(N2CCC(Cc3ccccc3)CC2)c([N+](=O)[O-])c1 (stereo not given)	i	i	i	19	i	i
Cc1ccc(C(NC(=O)N2CCOCC2)C(Cl)Cl)cc1F (stereo not given)	i	i	i	22	i	i
C/C(=N/NC(=O)c1cc(-c2ccccc2)nc2c(Cl)cccc12)c1cccnc1	i	i	i	i	nt	nt
SMILES	PKA-R1A act	Neddylation inh	PolyA inh	PKA-R2B act	R2B FP artifact	PKA-R2B confirm
CN1C2CCC1CC(NC(=O)c1cc(S(=O)(=O)N(C)C)c(Cl)cc1Cl)C2 (stereo not given)	i	i	nt	19	i	i
C[C@@H]1CN([C@@H](C)CO)C(=O)CCCn2nncc2CO[C@H]1CN(C)S(=O)(=O)c1cccc(C#N)c1	i	i	nt	i	nt	nt
CC(C)OC(=O)CSc1nnc(-c2ccc(C(C)(C)C)cc2)n1N	i	i	i	19	i	i
O=S(=O)(NCCN1CCOCC1)c1ccc(F)c(Cl)c1	i	i	i	i	nt	nt
N#Cc1ccc(/C=C2\CCCCn3c2nc2cc(C(=O)O)ccc2c3=O)cc1	i	i	i	i	nt	nt
CCC(=O)Nc1sc2c(c1C(N)=O)CCC2	i	i	i	22	i	i
CN(C)c1ccc(NC(=O)Nc2cccc3ccccc23)cc1	i	i	i	i	nt	nt
Cc1c(OCc2nn[nH]n2)ccc2c3c(c(=O)oc12)CCCC3	i	nt	i	i	nt	nt
CC(C)(O)CN(C(=O)c1ccc([N+](=O)[O-])cc1)C1CCCC1	i	i	nt	i	nt	nt
CC1=[N+](C)c2ccc3ccccc3c2C1(C)C	i	+	i	19	i	i
